High-throughput results deposited in PubChem BioAssay by Johns Hopkins Ion Channel Center.
KCNQ2 inh: rat KCNQ2 potassium channel inhibitors, primary screen, cell-based, CHO-K1, FluxOR thallium flux, B-score. 20 min; active compounds read low. B-score at 10 µM. 310,000 compounds, 1.1% hits;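 active = fluorescence ratio B-score at most minus 3 library SDs, with starting brightness B-score within 2 library SDs, cut at about -5.5 in these data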
KCNQ2 pot: potentiators of rat KCNQ2 potassium channel | CHO-K1 KCNQ2, FluxOR thallium flux fluorescence; active compounds read high | Potassium voltage-gated channel subfamily KQT member 2 (Rattus norvegicus), O88943 | B-score at 10 µM | AID 2239, 2010 | 310,000 compounds, 0.54% hits;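 active = fluorescence ratio B-score at least 3 SD of library B-scores, with initial fluorescence B-score within 3 of them, cut at about 5.3 in these data; same plate scores as AID 2156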;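 note: B-score of peak minus minimum over baseline fluorescence ratio after K+ and Tl+ stimulus; positive B-score means potentiation of KCNQ2 with more thallium influx and brighter signal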
KCNQ2 inh conf: rat KCNQ2 potassium channel inhibitors, confirmation, cell-based, thallium flux; activity change, negative = inhibition, % at 10 µM; 1,000 compounds, 57% hits; shares compounds with KCNQ2 inh; KCNQ2-expressing cells, inhibition; active compounds read low; AID 493025, 2011;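 note: 0% = vehicle wells and values are ratio percent relative to vehicle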
KCNQ1 spec: human KCNQ1 channel inhibition, counter-screen for KCNQ2 inhibitor project, cell-based, FluxOR thallium flux; shares compounds with KCNQ2 inh; KCNQ1-expressing cells, FluxOR thallium flux fluorescence; active compounds read low; activity change, negative = inhibition, % at 10 µM; 1,000 compounds, 15% hits;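 active = activity change at least 3 SD of negative controls below their mean in both duplicate wells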;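 note: CHO cells stably transfected with KCNQ1 and depolarized by potassium stimulus; peak minus minimum fluorescence over baseline after thallium addition; 0% = vehicle negative control and -100% = blank without thallium stimulus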
Target sequence (P51787 whole entry, looked up): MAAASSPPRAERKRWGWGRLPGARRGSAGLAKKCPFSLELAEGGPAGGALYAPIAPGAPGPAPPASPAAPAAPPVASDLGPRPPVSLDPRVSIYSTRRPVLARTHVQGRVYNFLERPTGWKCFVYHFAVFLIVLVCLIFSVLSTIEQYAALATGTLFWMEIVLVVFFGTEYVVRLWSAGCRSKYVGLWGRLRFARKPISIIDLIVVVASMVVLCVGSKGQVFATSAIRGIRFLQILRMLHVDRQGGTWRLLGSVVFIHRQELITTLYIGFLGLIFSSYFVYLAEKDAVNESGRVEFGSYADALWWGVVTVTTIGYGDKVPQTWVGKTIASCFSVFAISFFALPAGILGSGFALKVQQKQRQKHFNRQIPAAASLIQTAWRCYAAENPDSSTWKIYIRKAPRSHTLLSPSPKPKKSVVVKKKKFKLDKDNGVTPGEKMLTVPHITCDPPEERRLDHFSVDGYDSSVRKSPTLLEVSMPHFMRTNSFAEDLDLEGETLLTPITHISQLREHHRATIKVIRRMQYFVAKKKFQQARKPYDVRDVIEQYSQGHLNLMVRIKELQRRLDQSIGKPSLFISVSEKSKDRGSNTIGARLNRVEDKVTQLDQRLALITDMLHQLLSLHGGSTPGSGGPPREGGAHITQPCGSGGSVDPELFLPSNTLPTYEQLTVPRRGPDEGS
CHO parental ctr: thallium flux change in parental CHO cells, counter-screen for KCNQ2 inhibitor project; shares compounds with KCNQ2 inh; active compounds read low; activity change, % at 10 µM; 1,000 compounds, 14% hits; AID 493029, 2011;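 note: 0% = vehicle negative controls with stimulus buffer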
KCNQ2 inh confirm: rat KCNQ2 channel inhibitors, confirmation, cell-based, automated patch clamp, single concentration; 550 compounds, 49% hits; calls only at 10 µM; shares compounds with KCNQ2 inh; KCNQ2-expressing cells, automated patch clamp current
Active calls of the source: *; i = inactive; · = no result shown; + = active, no number. The list is not random: actives were taken first. Their share in the collection is about 1.6%. Unless noted, the rule behind the calls is not given here.

SMILES | KCNQ2 inh | KCNQ2 pot | KCNQ2 inh conf | KCNQ1 spec | CHO parental ctr | others
COc1ccc(N2C(=O)C(CC(N)=O)N(NC(=O)CCc3ccccc3)C2=O)cc1 (configuration not stated) | i | · | · | · | ·
CCOC(=O)C1CCN(C(=O)c2cccnc2Cl)CC1 | i | · | · | · | ·
O=[N+]([O-])c1ccc(C(O)C23CN4CN(CN(C4)C2)C3)cc1 (configuration not stated) | i | 0.37 | · | · | ·
O=C(NCCC1=CCCCC1)c1cccc(S(=O)(=O)N2CCCCC2)c1 | i | 0.97 | · | · | ·
Cc1ccc(NC(=O)c2cc(C)nc3ccccc23)c(Br)c1 | -6.7* | -6.7 | i | i | i
CN(CC1COc2ccccc2O1)C(=S)Nc1ccccc1 (configuration not stated) | i | · | · | · | ·
COc1cccc(NC(=O)c2sc3nc(N4CCOCC4)c4c(c3c2N)CCCC4)c1 | i | 0.07 | · | · | ·
CCn1c(=NC(=O)CSC(C)=O)sc2cc(F)ccc21 | i | 1.5 | · | · | ·
CCCOc1ccccc1C(=O)N(Cc1cccc(Br)c1)C1CCS(=O)(=O)C1 (configuration not stated) | i | · | · | · | ·
CCCCC(CC)COC1(c2ccccc2)OC(=O)c2ccccc21 (configuration not stated) | -9.7* | -9.7 | -33%* | i | i | KCNQ2 inh confirm=i
Cn1c(=O)[nH]c(Nc2ccccc2)c([N+](=O)[O-])c1=O | i | 1.4 | · | · | ·
CC(=O)C(Cc1ccccc1)NC(=O)CN1CCc2ccccc2C1 (configuration not stated) | i | · | · | · | ·
O=C(C[n+]1cccc(Br)c1)c1ccc(-c2ccccc2)cc1 | i | 1.8 | · | · | ·
CC(Sc1nnc(-c2cccs2)n1Cc1ccccc1)C(=O)NCc1ccc2c(c1)OCO2 (configuration not stated) | -9.8* | -9.8 | i | i | i
O=C(OCn1ncc(Br)c(Br)c1=O)c1ccccc1Cl | i | · | · | · | ·
COc1ccc(CCN2C(=O)N[C@@H](CCC(=O)O)C2=O)cc1 | i | 0.87 | · | · | ·
COc1ccc(C2=NOC(C(=O)Nc3cccnc3Cl)C2)cc1 (configuration not stated) | i | 0.47 | · | · | ·
CCCOc1cc(N(CC)CC)ccc1/C=C(/C#N)c1nc2ccc(C)cc2[nH]1 | i | · | · | · | ·
CCNC(=O)n1cc(-n2cncn2)c(-c2ccccc2)n1 | i | · | · | · | ·
CC(C)(C)n1nnnc1C(c1ccc(F)cc1)N(Cc1ccc(F)cc1)Cc1ccco1 (configuration not stated) | -11* | -11 | -30%* | i | i | KCNQ2 inh confirm=i
O=S(=O)(c1ccc(Br)s1)N1CCC(Cc2ccccc2)CC1 | -9.3* | -9.3 | i | i | i
O=C(N=C1SC2CS(=O)(=O)CC2N1Cc1ccc(F)cc1)C1CCCO1 (configuration not stated) | i | 0.49 | · | · | ·
C=CCn1c(NCc2cc(C)ccc2O)nc2ccccc21 | -7.1* | -7.1 | -16%* | i | i | KCNQ2 inh confirm=+
O=C(CCN1CCN(c2ccccc2)CC1)c1ccc(Br)cc1 | -8.2* | -8.2 | -22%* | i | i | KCNQ2 inh confirm=i
Cc1ccc(SCCNC(=S)Nc2cc(C)cc(C)c2)cc1 | i | · | · | · | ·
SMILES | KCNQ2 inh | KCNQ2 pot | KCNQ2 inh conf | KCNQ1 spec | CHO parental ctr | others
O=C(N=C1SC2CS(=O)(=O)CC2N1c1cccc(Cl)c1Cl)C1CC1 (configuration not stated) | i | 0.13 | · | · | ·
CN(C)S(=O)(=O)c1ccc(N2CCCC2)c(C(=O)NNC(=O)c2ccc(Br)cc2)c1 | -10* | -10 | -24%* | i | i | KCNQ2 inh confirm=+
COc1cc(-c2cc(C(=O)Nc3ccccc3N3CCOCC3)c3ccccc3n2)cc(OC)c1OC | -7.8* | -7.8 | -31%* | i | i | KCNQ2 inh confirm=+
COc1ccc(-c2c[n+]3c4n2CCCCC4=C(c2ccc(Br)cc2)C3)cc1 | -8.7* | -8.7 | -33%* | i | i | KCNQ2 inh confirm=i
Cc1oc2ccc(OCc3ccc(F)cc3Cl)cc2c1C(=O)O | i | 7* | · | · | ·
COc1ccc(NC(=O)CSc2ccc3nnc(-c4ccccn4)n3n2)cc1OC | i | 0.66 | · | · | ·
COc1ccccc1N(C(=O)c1ccco1)C(C(=O)NC1CCCC1)c1ccc(N2CCOCC2)cc1 (configuration not stated) | i | · | · | · | ·
Cn1nnnc1SCC(=O)N1CCCc2ccccc21 | i | 0.15 | · | · | ·
COC(=O)Nc1c(-c2ccccc2)nc2ccc(Cl)cn12 | i | · | · | · | ·
COc1ccc(OC)c(C(=O)CSc2nnc(-c3cccs3)n2C)c1 | i | 0.04 | · | · | ·
COc1ccc(CCN2CCCC(CN(C)Cc3cc(OC)c(OC)c(OC)c3)C2)cc1 (configuration not stated) | i | 0.93 | · | · | ·
Cn1c(SC(C(=O)Nc2ccc(F)cc2)c2ccccc2)nc2ccccc21 (configuration not stated) | i | 1.3 | · | · | ·
O=C(CSc1cccc(C(F)(F)F)c1)Nc1ccc(Cl)cc1Cl | i | · | · | · | ·
CCC(=O)N1CCN(c2ccccc2NC(=O)COc2cccc(C)c2)CC1 | -10* | -10 | -28%* | i | i | KCNQ2 inh confirm=+
Cc1cc(C(=O)NCc2ccccc2Cl)c2ccccc2n1 | -7.2* | -7.2 | -22%* | i | i | KCNQ2 inh confirm=i
O=C(NC1CCSc2ccccc21)c1cc([N+](=O)[O-])ccc1N1CCOCC1 (configuration not stated) | i | · | · | · | ·
Cc1ccc(COc2ccc(/C=N/O)cc2)cc1 | i | · | · | · | ·
Cc1cc(O)ccc1NS(=O)(=O)c1ccc2c3c(cccc13)C(=O)N2 | i | 2.5 | · | · | ·
CC1=C(C(=O)NCc2ccco2)C2(CCC(C)CC2)OC1=O (configuration not stated) | i | 0.4 | · | · | ·
Cn1cc(/C=N/n2cnc3sc4c(c3c2=O)CCCC4)c2ccccc21 | -9.2* | -9.2 | i | i | i
Oc1ccc2ccccc2c1/C=N/c1nc2c(s1)CCCC2 | i | · | · | · | ·
COc1ccc(-c2cc(C(=O)NN3CCOCC3)c3ccccc3n2)cc1OC | i | 0.26 | · | · | ·
CCOc1ccc(NC(=O)CSc2nc3ccccc3nc2N2CCOCC2)cc1 | i | 0.25 | · | · | ·
COc1ccccc1NC(=O)c1ccc2c(c1)N(CC(=O)NC(C)C)C(=O)C(C)(C)O2 | i | · | · | · | ·
Cc1ccc(NS(=O)(=O)c2cc(NC(=O)c3ccc4c(c3)NC(=O)CS4)ccc2C)c(C)c1 | i | 0.01 | · | · | ·
SMILES | KCNQ2 inh | KCNQ2 pot | KCNQ2 inh conf | KCNQ1 spec | CHO parental ctr | others
N#Cc1nc(COc2ccc(F)cc2)oc1N1CCC(Cc2ccccc2)CC1 | -8.9* | -8.9 | -42%* | -42%* | -32%* | KCNQ2 inh confirm=i
Clc1ccc(-c2nnc(-c3ccco3)nc2N2CCCCC2)cc1 | i | · | · | · | ·
CCCn1c(=O)c(C(=O)NCc2ccccc2OC)c(O)c2ccccc21 | -7.6* | -7.6 | i | i | i
CCOC(=O)C1=C(COC(=O)/C=C/c2ccc(SC)cc2)NC(=O)NC1C (configuration not stated) | i | 0.92 | · | · | ·
Cc1ccc(S(=O)(=O)N2CCCC2C(=O)Nc2nc3ccccc3s2)cc1 (configuration not stated) | i | · | · | · | ·
CN1CCN(CC(=O)N2CCn3c4c(c5cc(C6CCCCC6)ccc53)CCCC42)CC1 (configuration not stated) | -13* | -13 | -30%* | i | i | KCNQ2 inh confirm=i
